Measured values reported in the supplement of paper PMC10849652.
Targets with a hit are over-represented here; the source holds about 8,800 in all. About 0.5% of all pairs of compound and target were hits.

Experiments:
Experiment in all cases: log2 fold change, soluble protein after heating vs DMSO (PISA); higher = thermal stabilisation; K562 lysate, 10 uM; active = over 0.2 and 3.5 SD of the protein, either way, in both replicates (recomputed)
[1] = compound: NCC(=O)Nc1ccc(-n2nc(C(F)(F)F)cc2-c2ccc3c(ccc4ccccc43)c2)cc1
How it was run: (§1)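 Pellets of K562 cells were dounce-homogenised in PBS pH 7.4 with 1 mM MgCl2, and the crude extract was held at 1 mg/mL protein for a 30 min treatment with 10 μM compound. Aliquots were heated for 3 min over 48°C-58°C and pooled before NP-40 was added to 0.5% at 4°C. The supernatant from 21,000xg for 90 min was quantified by TMTpro 16plex LC-MS/MS with channel sums equalised. Values are reported from duplicates as log-two fold change in thermal stability relative to solvent controls.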

vorinostat = compound: O=C(CCCCCCC(=O)Nc1ccccc1)NO [vorinostat]
How it was run: as §1

silmitasertib = compound: O=C(O)c1ccc2c(c1)nc(Nc1cccc(Cl)c1)c1ccncc12 [silmitasertib]
How it was run: as §1

[2] = compound: O=C1NC(=O)C(c2cnc3ccccn23)=C1c1cn2c3c(cc(F)cc13)CN(C(=O)N1CCCCC1)CC2
How it was run: as §1

entospletinib = compound: c1cn2cc(-c3ccc4cn[nH]c4c3)nc(Nc3ccc(N4CCOCC4)cc3)c2n1 [entospletinib]
How it was run: as §1

Measured: log2 fold change

CAPNS1 (UniProt K7ES78)
inactive: [1] -0.234 | vorinostat -0.011 | silmitasertib -0.037 | [2] 0.141

CDK8 (UniProt P49336)
inactive: [1] -0.008 | vorinostat -0.057 | silmitasertib 0.226 | [2] -0.053

BCORL1 isoform 3 (UniProt Q5H9F3)
inactive: [1] 0.177 | vorinostat -0.004 | silmitasertib -0.093 | [2] 0.213 | entospletinib -0.018

CARNMT1 (UniProt Q8N4J0)
UniProt Q8N4J0, sequence (Q8N4J0 whole entry, looked up): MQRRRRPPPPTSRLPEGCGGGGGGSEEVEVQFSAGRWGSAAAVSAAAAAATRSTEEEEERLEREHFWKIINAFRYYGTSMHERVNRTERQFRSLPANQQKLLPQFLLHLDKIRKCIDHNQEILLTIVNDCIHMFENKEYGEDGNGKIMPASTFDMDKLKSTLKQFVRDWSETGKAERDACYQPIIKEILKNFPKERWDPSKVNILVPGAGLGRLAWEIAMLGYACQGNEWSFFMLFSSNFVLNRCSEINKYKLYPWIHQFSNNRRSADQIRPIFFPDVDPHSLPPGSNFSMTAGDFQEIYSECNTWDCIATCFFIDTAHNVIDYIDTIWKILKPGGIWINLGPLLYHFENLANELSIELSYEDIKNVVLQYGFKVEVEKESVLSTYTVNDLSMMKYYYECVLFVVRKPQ
inactive: [1] 0.005 | vorinostat 0.027 | silmitasertib 0.008 | [2] -0.028 | entospletinib -0.039

C18orf32 (UniProt Q8TCD1)
active: vorinostat -0.486
inactive: [1] 0.004 | silmitasertib -0.021 | [2] 0.017 | entospletinib -0.071

BRD4 (UniProt O60885)
inactive: [1] 0.01 | vorinostat -0.115 | silmitasertib -0.011 | [2] -0.02 | entospletinib -0.028

CDAN1 (UniProt Q8IWY9)
inactive: [1] 0.019 | silmitasertib 0.05 | [2] 0.056 | entospletinib -0.006
active: vorinostat -0.326

CELF1 isoform 4 (UniProt Q92879)
UniProt Q92879, sequence (Q92879 whole entry, looked up): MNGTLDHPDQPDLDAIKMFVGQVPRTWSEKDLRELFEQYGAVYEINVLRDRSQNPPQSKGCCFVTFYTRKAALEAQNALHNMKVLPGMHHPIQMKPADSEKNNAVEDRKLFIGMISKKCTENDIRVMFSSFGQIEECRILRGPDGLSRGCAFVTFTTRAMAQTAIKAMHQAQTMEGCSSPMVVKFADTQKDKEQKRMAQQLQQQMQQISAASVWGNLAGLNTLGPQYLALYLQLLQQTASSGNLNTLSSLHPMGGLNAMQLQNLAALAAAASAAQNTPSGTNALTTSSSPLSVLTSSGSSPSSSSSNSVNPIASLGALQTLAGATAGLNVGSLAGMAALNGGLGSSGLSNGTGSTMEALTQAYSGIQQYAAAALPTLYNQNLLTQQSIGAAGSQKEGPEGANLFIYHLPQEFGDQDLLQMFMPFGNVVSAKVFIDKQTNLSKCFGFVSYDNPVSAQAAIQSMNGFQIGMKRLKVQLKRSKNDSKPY
active: vorinostat -0.347
inactive: [1] 0.065 | silmitasertib 0.019 | [2] 0.022 | entospletinib 0.013

ATP13A1 (UniProt Q9HD20)
inactive: [1] -0.009 | vorinostat -0.094 | silmitasertib 0.03 | [2] -0.02 | entospletinib -0.03

BCR (UniProt P11274)
active: vorinostat -0.267
inactive: [1] 0.012 | silmitasertib 0.005 | [2] 0.001 | entospletinib -0.009

C3 (UniProt P01024)
inactive: [1] 0.024 | vorinostat -0.098 | silmitasertib 0.008 | [2] 0.062 | entospletinib -0.036

CCDC32 isoform 2 (UniProt Q9BV29)
UniProt Q9BV29, sequence (Q9BV29 whole entry, looked up): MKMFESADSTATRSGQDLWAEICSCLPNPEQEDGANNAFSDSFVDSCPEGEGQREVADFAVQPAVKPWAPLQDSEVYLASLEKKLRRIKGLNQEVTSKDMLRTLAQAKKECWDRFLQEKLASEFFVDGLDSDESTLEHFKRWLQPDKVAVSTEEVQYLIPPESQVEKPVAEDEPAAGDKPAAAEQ
inactive: [1] 0.005 | vorinostat 0.058 | silmitasertib -0.044 | [2] 0.009 | entospletinib -0.042

CDC42EP4 (UniProt Q9H3Q1)
inactive: [1] 0 | vorinostat 0.018 | silmitasertib -0.074 | [2] 0.021 | entospletinib 0.051

ATG7 (UniProt O95352)
active: vorinostat -0.47
inactive: [1] 0.008 | silmitasertib 0.005 | [2] -0.005 | entospletinib 0.001

CDK11B (UniProt P21127)
UniProt P21127, sequence (P21127 whole entry, looked up): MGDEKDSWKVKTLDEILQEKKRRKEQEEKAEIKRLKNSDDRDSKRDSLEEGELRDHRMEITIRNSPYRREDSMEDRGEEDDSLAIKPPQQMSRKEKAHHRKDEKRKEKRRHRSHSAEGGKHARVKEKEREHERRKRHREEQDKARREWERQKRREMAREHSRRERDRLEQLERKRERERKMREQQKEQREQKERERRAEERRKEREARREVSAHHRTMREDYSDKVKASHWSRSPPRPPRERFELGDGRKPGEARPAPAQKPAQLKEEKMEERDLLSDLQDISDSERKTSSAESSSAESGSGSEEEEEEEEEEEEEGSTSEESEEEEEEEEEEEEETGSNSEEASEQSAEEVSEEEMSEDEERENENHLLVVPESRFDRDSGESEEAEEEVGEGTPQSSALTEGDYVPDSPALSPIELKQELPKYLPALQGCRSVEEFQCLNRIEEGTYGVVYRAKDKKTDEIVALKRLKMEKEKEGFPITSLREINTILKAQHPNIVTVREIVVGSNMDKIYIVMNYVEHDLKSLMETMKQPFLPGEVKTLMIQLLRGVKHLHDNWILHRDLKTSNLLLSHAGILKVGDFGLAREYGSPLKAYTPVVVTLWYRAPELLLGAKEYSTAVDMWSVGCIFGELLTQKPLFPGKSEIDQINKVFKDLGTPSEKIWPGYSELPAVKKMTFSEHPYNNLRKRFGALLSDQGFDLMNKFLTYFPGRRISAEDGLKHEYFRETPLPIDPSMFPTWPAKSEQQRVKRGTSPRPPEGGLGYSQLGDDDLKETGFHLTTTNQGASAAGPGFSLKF
inactive: [1] 0.009 | vorinostat -0.115 | silmitasertib 0.065 | [2] -0.023
active: entospletinib 0.255

C3orf33 (UniProt Q6P1S2)
UniProt Q6P1S2, sequence (Q6P1S2 whole entry, looked up): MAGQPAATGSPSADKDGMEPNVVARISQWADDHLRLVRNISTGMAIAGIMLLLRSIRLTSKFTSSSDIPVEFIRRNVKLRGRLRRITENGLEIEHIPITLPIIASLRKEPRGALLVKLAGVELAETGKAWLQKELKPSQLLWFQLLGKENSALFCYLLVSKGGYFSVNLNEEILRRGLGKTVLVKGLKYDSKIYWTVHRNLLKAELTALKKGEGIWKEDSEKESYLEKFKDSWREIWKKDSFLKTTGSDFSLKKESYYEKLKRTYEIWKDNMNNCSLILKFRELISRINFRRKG
inactive: [1] -0.085 | vorinostat -0.118 | silmitasertib -0.137 | [2] 0.023

CDK5RAP3 isoform 4 (UniProt Q96JB5)
UniProt Q96JB5, sequence (Q96JB5 whole entry, looked up): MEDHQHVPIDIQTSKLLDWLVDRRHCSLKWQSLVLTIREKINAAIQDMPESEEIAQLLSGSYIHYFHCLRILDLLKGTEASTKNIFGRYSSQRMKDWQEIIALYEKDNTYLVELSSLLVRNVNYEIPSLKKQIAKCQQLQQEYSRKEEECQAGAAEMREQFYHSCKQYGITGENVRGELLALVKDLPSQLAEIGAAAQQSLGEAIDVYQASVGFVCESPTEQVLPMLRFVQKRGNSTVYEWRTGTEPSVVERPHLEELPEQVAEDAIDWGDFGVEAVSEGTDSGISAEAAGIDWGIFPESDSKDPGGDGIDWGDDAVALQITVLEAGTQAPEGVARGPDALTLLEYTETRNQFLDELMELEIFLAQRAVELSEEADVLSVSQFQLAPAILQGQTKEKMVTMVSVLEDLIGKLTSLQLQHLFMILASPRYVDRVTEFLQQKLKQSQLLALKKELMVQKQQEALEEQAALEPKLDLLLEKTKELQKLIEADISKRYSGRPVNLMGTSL
inactive: [1] 0.046 | vorinostat 0.026 | silmitasertib 0.068 | [2] 0 | entospletinib 0.012

CCDC186 (UniProt Q7Z3E2)
inactive: [1] 0.052 | vorinostat 0.005 | silmitasertib 0.057 | [2] 0.012 | entospletinib -0.01

ATR (UniProt Q13535)
inactive: [1] 0.044 | vorinostat -0.131 | [2] -0.01 | entospletinib 0.046
active: silmitasertib 0.509

CAMK2G isoform 8 (UniProt Q13555)
inactive: [1] -0.044 | vorinostat -0.208 | silmitasertib 0.087 | [2] 0.084 | entospletinib 0.004

CHCHD2 (UniProt Q9Y6H1)
UniProt Q9Y6H1, sequence (Q9Y6H1 whole entry, looked up): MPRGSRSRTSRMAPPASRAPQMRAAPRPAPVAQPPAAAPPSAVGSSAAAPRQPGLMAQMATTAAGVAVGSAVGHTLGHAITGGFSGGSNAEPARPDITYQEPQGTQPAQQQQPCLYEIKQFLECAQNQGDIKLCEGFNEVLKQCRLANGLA
active: vorinostat -0.301
inactive: [1] -0.022 | silmitasertib 0.044 | [2] -0.017 | entospletinib -0.06

CAD (UniProt P27708)
UniProt P27708, sequence (P27708 whole entry, looked up): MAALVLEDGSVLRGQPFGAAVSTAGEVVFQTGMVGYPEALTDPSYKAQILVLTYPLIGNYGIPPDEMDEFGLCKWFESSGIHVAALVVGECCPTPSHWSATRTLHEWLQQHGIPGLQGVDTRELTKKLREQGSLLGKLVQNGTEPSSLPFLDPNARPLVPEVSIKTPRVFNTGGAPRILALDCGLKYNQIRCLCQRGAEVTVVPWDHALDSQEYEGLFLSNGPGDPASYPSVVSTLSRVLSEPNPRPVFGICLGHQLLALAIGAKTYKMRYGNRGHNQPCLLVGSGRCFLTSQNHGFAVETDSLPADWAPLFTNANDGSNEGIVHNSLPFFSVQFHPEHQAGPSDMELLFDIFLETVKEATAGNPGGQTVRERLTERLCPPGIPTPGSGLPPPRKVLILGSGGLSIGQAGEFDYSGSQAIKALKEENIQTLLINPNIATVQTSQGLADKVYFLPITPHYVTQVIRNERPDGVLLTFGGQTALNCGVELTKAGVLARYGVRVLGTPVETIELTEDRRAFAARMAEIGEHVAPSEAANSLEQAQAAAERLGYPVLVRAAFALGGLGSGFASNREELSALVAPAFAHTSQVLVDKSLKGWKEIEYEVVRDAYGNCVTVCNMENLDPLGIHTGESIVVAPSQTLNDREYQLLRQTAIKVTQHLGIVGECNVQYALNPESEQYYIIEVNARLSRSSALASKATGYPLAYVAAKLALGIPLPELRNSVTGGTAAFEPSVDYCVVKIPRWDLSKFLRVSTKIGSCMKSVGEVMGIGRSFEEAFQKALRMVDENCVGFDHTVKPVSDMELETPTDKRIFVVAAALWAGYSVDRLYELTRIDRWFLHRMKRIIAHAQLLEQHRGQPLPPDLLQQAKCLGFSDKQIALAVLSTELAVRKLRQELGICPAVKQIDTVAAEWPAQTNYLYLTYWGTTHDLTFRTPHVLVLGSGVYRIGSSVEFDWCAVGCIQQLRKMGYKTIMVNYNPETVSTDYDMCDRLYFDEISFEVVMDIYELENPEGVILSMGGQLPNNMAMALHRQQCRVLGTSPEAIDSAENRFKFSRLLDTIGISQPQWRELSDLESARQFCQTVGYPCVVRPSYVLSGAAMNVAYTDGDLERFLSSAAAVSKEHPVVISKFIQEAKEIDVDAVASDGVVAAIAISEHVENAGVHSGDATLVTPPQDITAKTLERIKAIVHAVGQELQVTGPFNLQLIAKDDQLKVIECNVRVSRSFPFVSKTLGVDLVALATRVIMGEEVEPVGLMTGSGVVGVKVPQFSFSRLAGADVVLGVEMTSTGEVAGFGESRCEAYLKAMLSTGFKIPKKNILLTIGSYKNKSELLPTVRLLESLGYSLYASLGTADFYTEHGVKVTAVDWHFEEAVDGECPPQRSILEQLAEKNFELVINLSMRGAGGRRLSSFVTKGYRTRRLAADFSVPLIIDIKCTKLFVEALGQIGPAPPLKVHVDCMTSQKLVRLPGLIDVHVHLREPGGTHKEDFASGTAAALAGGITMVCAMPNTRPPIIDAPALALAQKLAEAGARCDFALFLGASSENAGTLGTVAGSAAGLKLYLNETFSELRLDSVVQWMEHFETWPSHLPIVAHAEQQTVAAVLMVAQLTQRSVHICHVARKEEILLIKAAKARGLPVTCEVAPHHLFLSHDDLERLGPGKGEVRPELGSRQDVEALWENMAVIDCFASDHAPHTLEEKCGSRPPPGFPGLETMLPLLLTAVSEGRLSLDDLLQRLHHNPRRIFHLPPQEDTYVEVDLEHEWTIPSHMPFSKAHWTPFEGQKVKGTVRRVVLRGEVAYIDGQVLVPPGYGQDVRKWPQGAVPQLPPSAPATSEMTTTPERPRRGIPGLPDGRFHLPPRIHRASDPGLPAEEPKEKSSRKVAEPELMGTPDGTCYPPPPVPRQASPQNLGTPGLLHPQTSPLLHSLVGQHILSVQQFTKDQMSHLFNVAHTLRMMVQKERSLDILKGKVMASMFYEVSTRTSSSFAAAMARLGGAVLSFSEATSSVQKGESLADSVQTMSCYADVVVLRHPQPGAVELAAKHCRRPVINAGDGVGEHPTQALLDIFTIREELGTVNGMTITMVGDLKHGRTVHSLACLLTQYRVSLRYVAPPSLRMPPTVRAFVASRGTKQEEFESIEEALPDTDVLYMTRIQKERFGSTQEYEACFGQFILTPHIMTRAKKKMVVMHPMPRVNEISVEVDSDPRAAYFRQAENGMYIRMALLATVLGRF
inactive: [1] 0.012 | vorinostat -0.067 | silmitasertib 0.026 | [2] 0.008 | entospletinib 0

BRAT1 (UniProt Q6PJG6)
active: vorinostat -0.32
inactive: [1] 0.015 | silmitasertib -0.002 | [2] -0.013 | entospletinib 0.004

BCL2L12 (UniProt Q9HB09)
inactive: [1] 0.031 | vorinostat -0.033 | silmitasertib 0.1 | [2] -0.085 | entospletinib -0.129

CANX (UniProt D6RHJ3)
inactive: [1] 0.012
